Compound activity (PubChem BioAssay)
Rpn11 block: inhibitors of human proteasome Rpn11. O00487. human 26S proteasome, Ub4-pepOG fluorescence polarization; 20S core pre-blocked with epoxomicin. actives 0.59% (n = 360,000). inhibition, % at 20 µM;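 active means inhibition at 20 µM, scaled to each plate's controls, above about 33%, limit read from the data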
PP1 inh: PP1-alpha (human) inhibition in PP5 counter-screen; P62136; purified PP1alpha, OMFP fluorescence; AID 2235; inhibition, % at 6.7 µM; actives 0.9% (n = 320,000);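 active means inhibition above the mean inhibition of all tested compounds plus 3 SD, computed separately for each screening campaign, cut at about 15% in these data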
PP5 inh: inhibitors of human protein phosphatase 5 (PP5) | P53041 | purified PP5c, OMFP substrate fluorescence | inhibition, % at 6.7 µM | actives 0.18% (n = 320,000) | AID 1987;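 active means inhibition above the campaign's mean inhibition across all tested compounds plus 3 SD, cut at about 9.5% in these data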;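 further: 0% = DMSO only and 100% = 100 µM cantharidin control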
NadD inh: inhibitors of Staphylococcus aureus NadD; purified NadD enzyme, colorimetric absorbance read-out; inhibition, % at 20 µM; actives 0.78% (n = 360,000); AID 602399; in the data active means inhibition above about 26%
PREPL inhibitor: inhibitors of human prolyl oligopeptidase-like enzyme PREPL; actives 0.68% (n = 320,000); recombinant PREPL, fluorescence polarization activity-based probe; Q4J6C6; inhibition, % at 5.96 µM;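 further: 0% = enzyme with DMSO and 100% = wells lacking enzyme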
PP5 conf: PP5 (human) inhibition, confirmation; shares compounds with PP5 inh; Purified PP5, fluorogenic phosphatase substrate, fluorescence; inhibition, % at 6.7 µM; actives 22% (n = 460); in the data active means inhibition above about 9.5%
PP1 inh counter: inhibits human PP1 phosphatase in PP5 counter-screen | PP1 enzyme, fluorescent phosphatase substrate | shares compounds with PP5 inh | actives 4% (n = 460) | inhibition, % at 6.7 µM; in the data active means inhibition above about 16%
PP1 inh confirm: confirmation of human PP1 phosphatase inhibitors. inhibition, % at 6.7 µM. actives 52% (n = 1,900). purified PP1alpha, OMFP substrate fluorescence. shares compounds with PP1 inh;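 active means mean PP1 inhibition above a set limit taken from the earlier primary screen, cut at about 15% in these data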
PP5 inh counter: counter-screen for PP1 inhibitors: human PP5 phosphatase inhibition; shares compounds with PP1 inh; actives 4% (n = 1,900); inhibition, % at 6.7 µM; purified PP5c, OMFP fluorescence;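 active means mean PP5 inhibition over triplicate wells above about 9.5% taken from the earlier PP1 screen, limit read from the data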
PREPL inh cf: confirmation of human PREPL enzyme inhibitors. shares compounds with PREPL inhibitor. recombinant PREPL, fluorescence polarization activity probe. inhibition, % at 5.96 µM. actives 67% (n = 2,000);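 further: 0% = protein with DMSO and 100% = wells lacking protein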
Rpn11 inh conf: confirmation of human proteasome Rpn11 inhibitors | actives 29% (n = 1,900) | shares compounds with Rpn11 block | purified human 26S proteasome, Ub4-pepOG fluorescence polarization; proteasome pretreated with epoxomicin | inhibition, % at 20 µM; in the data active means inhibition above about 40%
MMP-2 inh: MMP-2 (human) inhibition counter-screen; shares compounds with Rpn11 block; recombinant MMP-2, FRET peptide cleavage fluorescence; inhibition, % at 20 µM; actives 4% (n = 1,900); AID 602330; in the data active means inhibition above about 40%;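 further: human MMP-2 activated beforehand with APMA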
Thrombin inh: blocks bovine thrombin, flagging nonselective RPN11 hits; shares compounds with Rpn11 block; bovine thrombin cleavage of Ub4-pepOG, fluorescence polarization; inhibition, % at 20 µM; actives 13% (n = 1,900); AID 602333;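 active means mean inhibition at least 40% at 20 µM, or signal 3 deviations below plate average, so some actives read negative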;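 further: plate controls were thrombin with DMSO for no effect and buffer wells lacking thrombin for full effect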
Active calls of the source: *; x = not tested or not shown. A selection: hits, their analogues and other compounds. The true share with any hit is near 2.4%. Unless noted, no stated cut-off is given here; in the data, active means inhibition above about 43%; inactive means the rest.

SMILES	Rpn11 block	PP1 inh	PP5 inh	NadD inh	PREPL inhibitor	PP5 conf	PP1 inh counter	others
O=C(OCc1ccccc1)N1CCC2CC1c1cc(N3Cc4ccccc4-n4nncc4C3)ccc12 (centres undefined)	6.6	x	x	4.1	x	x	x
CC(C)OCCCNC(=O)c1c(N)n(Cc2cccs2)c2nc3ccccc3nc12	17.9	2.2	11.7*	-11.8	11.6	14.7*	9.3
C=C1C(=O)OC2CC(C)C3C=CC(=O)C3(C)C(O)C12 (centres undefined)	-3.1	x	x	3.1	x	x	x
COc1ccc(Cn2c(N)c(C(=O)NCc3ccco3)c3nc4ccccc4nc32)cc1OC	46.2*	6.6	11.7*	12.8	13.1	44.3*	10.0	Rpn11 inh conf=-3.5;MMP-2 inh=-37.3;Thrombin inh=-1.9
O=C1NC(=S)N(C2CC2)C(=O)/C1=C/c1ccc2c(c1)CCN2CCCCl	13.0	-3.6	-1.3	17.8	2.0	x	x
CCOC(=O)c1c(NS(=O)(=O)c2ccccc2)n(CCCOC)c2nc3ccccc3nc12	4.2	2.0	10.7*	9.1	45.7*	9.9*	-0.5	PREPL inh cf=10.9
C=CCN1C(=O)NC(=O)/C(=C/C=C/c2ccccc2)C1=O	30.4	x	x	5.2	x	x	x
CCCCCCC(C)(C)c1ccc([C@@H]2C[C@H](O)CC[C@H]2CCCO)c(O)c1	-6.7	-0.5	10.4*	-9.2	-0.3	3.6	4.5
CC(=O)N1CCC(N2CCCC(C(=O)c3cccc(Cl)c3)C2)CC1 (centres undefined)	2.2	-8.4	-0.5	-5.5	1.8	x	x
CN1CC[C@@]2(C)c3cc(O)ccc3N(C)C2O1 (some centres undefined)	-9.1	3.3	13.7*	6.4	7.6	25.7*	5.1
COC(=O)C1=C(c2ccc(OC(F)(F)F)cc2)C[C@@H]2CC[C@H]1N2C(=O)NCCOc1ccccc1Cl	1.5	8.9	11.1*	-12.5	7.2	6.3	4.2
COCCNC(=O)c1c(N)n(CCC(C)C)c2nc3ccccc3nc12	-2.3	6.1	10.5*	-6.0	10.7	22.9*	3.2
CCC(C)/C=C(C)/C=C/C1=CC2=C(Cl)C(=O)C(C)(OC(C)=O)C(=O)C2=CO1 (centres undefined)	-3.6	0.6	12.2*	8.9	13.2	7.4	6.2
COc1ccc(-n2nnnc2C(c2cccs2)N2CCC3(CC2)C(=O)NCN3c2ccccc2)cc1 (centres undefined)	1.1	x	x	4.5	x	x	x
COC(=O)C1=C(c2ccccc2OCc2ccccc2)C[C@@H]2CC[C@H]1N2C(=O)NCc1ccc(F)cc1	3.7	8.1	2.6	-7.8	6.3	x	x
CN(C)C1C(=O)C(C(N)=O)=C(O)C2(O)C(=O)C3=C(O)c4c(O)cccc4C(C)(O)C3C(O)C12 (centres undefined)	x	33.4*	3.7	1.2	19.7	x	x	PP1 inh confirm=-3.8;PP5 inh counter=-4.2
CCCCNC(=O)c1c(N)n(CCCOC)c2nc3ccccc3nc12	6.5	4.6	4.9	-3.6	13.9	x	x
CC(C)CNC(=O)c1c(N)n(Cc2ccc3c(c2)OCO3)c2nc3ccccc3nc12	13.0	7.0	12.4*	11.5	11.3	21.4*	2.8
C#C[C@]1(O)CC[C@H]2[C@@H]3[C@H](O)C[C@H]4C[C@@H](O)CC[C@]4(C)[C@H]3CC[C@@]21C	-4.0	x	x	2.0	x	x	x
